# Measurements taken from PubChem BioAssay.
# A number with no mark means an inactive call. Active and inactive are the calls of the source.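 How the source made its calls, unless noted: active means inhibition at or above 50% at 10 µM; inactive means inhibition below 50%.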
# Experiment: blockers of RIG-like receptor reporter activation – cell-based, Sendai virus stimulus, luciferase, 10K MLSCN set, TLR/RLR signaling modifier project, primary screen (AID 602276);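 further: firefly luciferase from ISG56 promoter only with Renilla not read in this screen; 0% = Sendai virus plus DMSO and 100% = medium plus DMSO without virus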
# Conditions: HEK293 RL24 IRF3 luciferase reporter, at 10 µM, stronger effect = higher value
row,Compound,inhibition
1,CCOC(=O)c1c(-c2cccs2)csc1NC(=O)CCCC(=O)O,15.6%
2,Fc1ccc(-c2cnc[nH]2)cc1,-22.9%
3,CCOC(=O)c1[nH]c2ccc(Br)cc2c1NC(=O)CNC,18.6%
4,COc1ccc(C2(CN(C(C)=O)C(C)=O)CCCC2)cc1OC,1.22%
5,COc1ccccc1C1C(C#N)=C(N)Oc2cc(C)n(Cc3ccccn3)c(=O)c21 (stereo not drawn),-7.32%
6,Cc1ccc(C(=O)/C=C/Nc2cccc(O)c2)cc1,5.62%
7,O=C(C1CC1(c1ccccc1)c1ccccc1)N1CCOCC1 (stereo not drawn),18.5%
8,COC(=O)CNC(=O)c1c(C)cc(=O)oc1C,5.18%
9,COc1ccc(CCn2c(=N)c(C(=O)NCc3ccco3)cc3c(=O)n4ccccc4nc32)cc1,5.21%
10,Nc1nc(NC(=O)c2cccs2)nn1-c1ccccc1,-31.7%
11,Cc1c(O)c(CN2CCCC(C)C2)cc2c3c(c(=O)oc12)CCC3 (stereo not drawn),13.6%
12,COc1ccc(CCn2c(=N)c(C#N)cc3c(=O)n4ccccc4nc32)cc1,13.2%
13,Cn1c(SCC(=O)N2CCOCC2)nnc1-c1cccc(NC(=O)c2ccccc2F)c1,13.9%
14,O=C(NC1CCS(=O)(=O)C1)c1c(NC(=O)C2COc3ccccc3O2)sc2c1CCCC2 (stereo not drawn),17.1%
15,COC(=O)C(NC(C)=O)(Nc1nc2ccc(S(C)(=O)=O)cc2s1)C(F)(F)F (stereo not drawn),-0.421%
16,COc1ccc2c(c1)C1(C)CC(C)(C)N2C(=O)N1c1ccccc1 (stereo not drawn),12%
17,CCCCCn1c2nc3ccccc3nc2c2c(=O)n(CC(C)C)cnc21,19.4%
18,Nc1nnnn1/N=C/c1ccccn1,-14.9%
19,Cc1nnc2n(-c3ccccc3)c(=O)c3c4c(sc3n12)CCCC4,-14.4%
20,CCc1nc2sc3c(c2c(=O)o1)CCCC3,23%

row,Compound,inhibition
1,CCOC(=O)CNC(=O)Nc1ccccc1C(=O)OC,10.2%
2,COc1ccc(C(=O)NCCCCCC(=O)O)cc1OC,3.62%
3,CCOC(=O)C1=C(CSc2nc(C)cc(C)c2C#N)OC(N)=C(C#N)C1c1cccs1 (stereo not drawn),13.2%
4,COc1cc(NC(=O)NC(C)(C(F)(F)F)C(F)(F)F)cc(OC)c1OC,10.8%
5,COC(=O)C(NC(C)=O)(Nc1ccccn1)C(F)(F)F (stereo not drawn),12.5%
6,CC1(C)CNC(=O)c2sc(N3CCOCC3)nc2C1,17.2%
7,CCOC(=O)c1ccc(CC2S/C(=C(\C#N)C(C)=O)NC2=O)cc1 (stereo not drawn),6.73%
8,CC(=Nc1cccc(O)c1)c1sc2ccccc2c1O,-6%
9,COc1cccc(N2C(=O)C(O)=C(C(C)=O)C2c2ccc(OC)c(OC)c2)c1 (stereo not drawn),5.42%
10,O=S(=O)(c1ccc2ccccc2c1)N(CC(O)CN1CCOCC1)c1ccccc1 (stereo not drawn),20.7%
11,Cc1c(O)c(CN2CCCCC2)cc2c3c(c(=O)oc12)CCC3,12.6%
12,O=S(=O)(NCc1cccnc1)c1cccc2nsnc12,15.1%
13,Cc1cc(O)c(C(C)C)cc1N=C1CSC(=O)N1,13%
14,Cc1nc2sc(C#N)c(N)c2c2c1CCCC2,-2.92%
15,N#C/C(C(=O)N1CCOCC1)=C1/SC(Cc2ccccc2)C(=O)N1c1ccccc1 (stereo not drawn),15.2%
16,CN(CC(O)COc1ccc(OCC(O)CN(C)C2CCCCC2)cc1)C1CCCCC1 (stereo not drawn),-47.8%
17,Cn1c(=O)[nH]c(=O)c2c1nc(N(CCO)Cc1ccccc1)n2Cc1ccccc1Cl,16.5%
18,Cc1nn(-c2ccccc2)c2c1C(=O)NC(=O)C(C)(C)C2,14.6%
19,Cc1ccc(-n2ncc3c(N4CCN(c5ccccc5)CC4)ncnc32)c(C)c1,20.5%

# Experiment: TLR3 IRF3 reporter activation blockers – cell-based, poly I:C stimulus, luciferase, 10K MLSCN set, primary screen (AID 602277;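 active means inhibition of the reporter signal at or above 50%; inactive means inhibition below 50%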)
# Conditions: HEK293-TLR3 RL24 IRF3 luciferase reporter, at 10 µM, stronger effect = higher value
row,Compound,inhibition
1,CCOC(=O)c1c(-c2cccs2)csc1NC(=O)CCCC(=O)O,21.7%
2,Fc1ccc(-c2cnc[nH]2)cc1,-37.6%
3,CCOC(=O)c1[nH]c2ccc(Br)cc2c1NC(=O)CNC,33.1%
4,COc1ccc(C2(CN(C(C)=O)C(C)=O)CCCC2)cc1OC,7.89%
5,COc1ccccc1C1C(C#N)=C(N)Oc2cc(C)n(Cc3ccccn3)c(=O)c21 (stereo not drawn),4.86%
6,Cc1ccc(C(=O)/C=C/Nc2cccc(O)c2)cc1,-32.3%
7,O=C(C1CC1(c1ccccc1)c1ccccc1)N1CCOCC1 (stereo not drawn),22.6%
8,COC(=O)CNC(=O)c1c(C)cc(=O)oc1C,12%
9,COc1ccc(CCn2c(=N)c(C(=O)NCc3ccco3)cc3c(=O)n4ccccc4nc32)cc1,17.8%
10,Nc1nc(NC(=O)c2cccs2)nn1-c1ccccc1,-72.3%
11,Cc1c(O)c(CN2CCCC(C)C2)cc2c3c(c(=O)oc12)CCC3 (stereo not drawn),16%
12,COc1ccc(CCn2c(=N)c(C#N)cc3c(=O)n4ccccc4nc32)cc1,2.91%
13,Cn1c(SCC(=O)N2CCOCC2)nnc1-c1cccc(NC(=O)c2ccccc2F)c1,22.5%
14,O=C(NC1CCS(=O)(=O)C1)c1c(NC(=O)C2COc3ccccc3O2)sc2c1CCCC2 (stereo not drawn),14.6%
15,COC(=O)C(NC(C)=O)(Nc1nc2ccc(S(C)(=O)=O)cc2s1)C(F)(F)F (stereo not drawn),13.8%
16,COc1ccc2c(c1)C1(C)CC(C)(C)N2C(=O)N1c1ccccc1 (stereo not drawn),23.1%
17,CCCCCn1c2nc3ccccc3nc2c2c(=O)n(CC(C)C)cnc21,19.9%
18,Nc1nnnn1/N=C/c1ccccn1,-32%
19,Cc1nnc2n(-c3ccccc3)c(=O)c3c4c(sc3n12)CCCC4,-35.5%
20,CCc1nc2sc3c(c2c(=O)o1)CCCC3,35.5%

row,Compound,inhibition
1,CCOC(=O)CNC(=O)Nc1ccccc1C(=O)OC,18.3%
2,COc1ccc(C(=O)NCCCCCC(=O)O)cc1OC,12.3%
3,CCOC(=O)C1=C(CSc2nc(C)cc(C)c2C#N)OC(N)=C(C#N)C1c1cccs1 (stereo not drawn),23.4%
4,COc1cc(NC(=O)NC(C)(C(F)(F)F)C(F)(F)F)cc(OC)c1OC,13.7%
5,COC(=O)C(NC(C)=O)(Nc1ccccn1)C(F)(F)F (stereo not drawn),20.1%
6,CC1(C)CNC(=O)c2sc(N3CCOCC3)nc2C1,15.4%
7,CCOC(=O)c1ccc(CC2S/C(=C(\C#N)C(C)=O)NC2=O)cc1 (stereo not drawn),-11.5%
8,CC(=Nc1cccc(O)c1)c1sc2ccccc2c1O,76.3% (active)
9,COc1cccc(N2C(=O)C(O)=C(C(C)=O)C2c2ccc(OC)c(OC)c2)c1 (stereo not drawn),-0.11%
10,O=S(=O)(c1ccc2ccccc2c1)N(CC(O)CN1CCOCC1)c1ccccc1 (stereo not drawn),14.9%
11,Cc1c(O)c(CN2CCCCC2)cc2c3c(c(=O)oc12)CCC3,14.9%
12,O=S(=O)(NCc1cccnc1)c1cccc2nsnc12,21.7%
13,Cc1cc(O)c(C(C)C)cc1N=C1CSC(=O)N1,19.6%
14,Cc1nc2sc(C#N)c(N)c2c2c1CCCC2,-41.1%
15,N#C/C(C(=O)N1CCOCC1)=C1/SC(Cc2ccccc2)C(=O)N1c1ccccc1 (stereo not drawn),24.9%
16,CN(CC(O)COc1ccc(OCC(O)CN(C)C2CCCCC2)cc1)C1CCCCC1 (stereo not drawn),52.7% (active)
17,Cn1c(=O)[nH]c(=O)c2c1nc(N(CCO)Cc1ccccc1)n2Cc1ccccc1Cl,28.7%
18,Cc1nn(-c2ccccc2)c2c1C(=O)NC(=O)C(C)(C)C2,18.9%
19,Cc1ccc(-n2ncc3c(N4CCN(c5ccccc5)CC4)ncnc32)c(C)c1,-19.9%
